Assay results as given in PubChem BioAssay (NCATS).
Inconclusive results are not listed. Activity calls are given as the source filed them. Calls follow the shape of the dose curve; as a rule, active = well fitted inhibition curve with a large enough effect; inconclusive = small, poorly fitted or top-dose-only effect; inactive = flat fitted curve, though single readings scatter.

test system: Zika virus NS2B-NS3 protease; assay: Primary screen GU AMC qHTS for Zika virus inhibitors (AID 1347154); conditions: Zika NS2B-NS3 unlinked protease, AMC fluorogenic substrate; series mostly up to 54.1 µM; activity change, negative = inhibition: at the top concentration; also: nearly all actives have a fitted effect of over 70% in size;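 as to activity change, negative = inhibition: 0% = no-inhibitor control and -100% = no-enzyme control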
How it was run: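 Unlinked Zika NS2B hydrophilic domain–NS3 protease complex at 25 nM in 10 mM Tris-HCl pH 8.0, 0.01% Tween 20, with an AMC peptide substrate. Fluorescence change (340/450 nm) over 15 min at room temperature, normalized to controls, fitted to 4-parameter Hill.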
Potency is read from the fitted curve at half-maximal effect.

| Structure (SMILES) | activity change, negative = inhibition | Potency |
| --- | --- | --- |
| CCCCCCCC/C=C/C(=O)O | -1.61% (inactive) |  |
| Clc1ccccc1-c1nc(-c2ccncc2)no1 | -2.17% (inactive) |  |
| CNC(=O)c1c(I)c(NC(=O)CCCCC(=O)Nc2c(I)c(C(=O)O)c(I)c(C(=O)NC)c2I)c(I)c(C(=O)O)c1I | -2.04% (inactive) |  |
| Cc1nc2ccccc2n1Cc1ccc(Cl)cc1 | -6.25% (inactive) |  |
| CCCCCCCCCCCC(=O)[O][Sn]([CH2]CCC)([CH2]CCC)[O]C(=O)CCCCCCCCCCC | -7.38% (inactive) |  |
| NC(=O)C(c1ccccc1)(c1ccccc1)[C@@H]1CCN(CCc2ccc3c(c2)CCO3)C1 | -8.28% (inactive) |  |
| O=C(Nc1ccc(C(=O)O)c(O)c1)c1ccccc1 | -8.04% (inactive) |  |
| O=c1[nH]c2ccccc2n1CCCN1CCN(C(c2ccccc2)c2ccccc2)CC1 | -14.4% (inactive) |  |
| CCCOC(=O)c1ccc(O)cc1 | 6.4% [at 104 µM] (inactive) |  |
| C=CCCCCCCCCC(=O)O | -0.57% (inactive) |  |
| CN1CCc2ccccc2Cc2[nH]c3ccccc3c2CC1 | 24.7% (inactive) |  |
| N#C/C(=C\c1ccc(O)c(O)c1)C(=O)NCc1ccccc1 | 15.3% (inactive) |  |
| Nc1c(CC(=O)O)cccc1C(=O)c1ccc(Br)cc1 | -5.02% (inactive) |  |
| O=C(OCc1ccccc1)c1ccccc1 | -1.37% (inactive) |  |
| CC1(C)C[C@@H]1C(=O)N/C(=C\CCCCSC[C@H](N)C(=O)O)C(=O)O | 9.2% (inactive) |  |
| Nc1cc(-c2ccncc2)c[nH]c1=O | -0.851% (inactive) |  |
| COc1ccc(-c2cc(=S)ss2)cc1 | -9.05% (inactive) |  |
| CCOc1ccc2nc(S(N)(=O)=O)sc2c1 | -18.6% (inactive) |  |
| COc1ccnc2c1CCCCC2S(=O)c1nc2ccccc2[nH]1 (stereo not drawn) |  | 35.5 µM (active) |

| Structure (SMILES) | activity change, negative = inhibition | Potency |
| --- | --- | --- |
| NCCO | 1.7% [at 104 µM] (inactive) |  |
| CCCCCCCCCCCCCCCC(=O)OC(C)C | 1.2% (inactive) |  |
| O=C(O)c1ccccc1Nc1cccc(C(F)(F)F)c1 | -2.28% (inactive) |  |
| Cc1c(Nc2ncccc2C(=O)O)cccc1C(F)(F)F | -2.54% (inactive) |  |
| CC(C(=O)O)c1ccc(C(=O)c2cccs2)cc1 (stereo not drawn) | -6.05% (inactive) |  |
| O=C(O)c1cc([N+](=O)[O-])ccc1NCCCc1ccccc1 | 4.05% (inactive) |  |
| CCCCC1C(=O)N(c2ccccc2)N(c2ccc(O)cc2)C1=O (stereo not drawn) | -12.2% (inactive) |  |
| O=C(O)/C=C\C(=O)O | -2.45% (inactive) |  |
| CC(C)(C)c1nnc(NS(=O)(=O)c2ccc(N)cc2)s1 | -1.9% (inactive) |  |
| c1ccc2sc(SSc3nc4ccccc4s3)nc2c1 | -1.43% [at 25.8 µM] (inactive) |  |
| O=C(O)Cc1ccc(-c2ccccc2)cc1 | 0.212% (inactive) |  |
| O=C(CCN1CCN(CCO)CC1)N1c2ccccc2Sc2ccc(C(F)(F)F)cc21 | 1.76% (inactive) |  |
| C#C[C@]1(O)CC[C@H]2[C@@H]3CCc4cc(O)ccc4[C@H]3CC[C@@]21C | -8.29% (inactive) |  |
| S=c1[nH]c2ccccc2s1 | -3.33% [at 104 µM] (inactive) |  |
| COc1cc(/C=C/C(=O)CC(=O)/C=C/c2ccc(O)c(OC)c2)ccc1O | 11% (inactive) |  |
| NC(=S)NCCC[C@H](N)C(=O)O | 9.32% [at 104 µM] (inactive) |  |
| Cc1ccc(C(=O)c2ccc(CC(=O)O)n2C)cc1 | -2.61% (inactive) |  |
| O=C(O)c1cc(=O)c2ccccc2[nH]1 | -14% (inactive) |  |
| COc1cc(NC(C)CCCN)c2ncccc2c1 (stereo not drawn) | -3.81% (inactive) |  |
